PubChem BioAssay (EPA / NIEHS)
Where “and” joins values, the source holds several entries; their conditions need not be identical. Equal values may be shown once. Some compounds were tested as several samples or in several runs, with calls that do not always agree. Calls of active or inactive are those of the source. Rule for the calls: active = hit-call score of the fitted dose curve at least 0.9, where 1 is the maximum; inactive = score below 0.9.

Each compound was assayed against Transcription factor Sp1 (Homo sapiens) (UniProt P08047) (assay: ATG_Sp1_CIS: Attagene CIS-FACTORIAL HepG2 Assay for human Specificity Protein 1 (Sp1) (AID 2282961)). Conditions: HepG2 Sp1 cis-reporter transcription, actives raise or lower the signal.
Chain of Transcription factor Sp1 (Homo sapiens) (P08047 whole entry, looked up): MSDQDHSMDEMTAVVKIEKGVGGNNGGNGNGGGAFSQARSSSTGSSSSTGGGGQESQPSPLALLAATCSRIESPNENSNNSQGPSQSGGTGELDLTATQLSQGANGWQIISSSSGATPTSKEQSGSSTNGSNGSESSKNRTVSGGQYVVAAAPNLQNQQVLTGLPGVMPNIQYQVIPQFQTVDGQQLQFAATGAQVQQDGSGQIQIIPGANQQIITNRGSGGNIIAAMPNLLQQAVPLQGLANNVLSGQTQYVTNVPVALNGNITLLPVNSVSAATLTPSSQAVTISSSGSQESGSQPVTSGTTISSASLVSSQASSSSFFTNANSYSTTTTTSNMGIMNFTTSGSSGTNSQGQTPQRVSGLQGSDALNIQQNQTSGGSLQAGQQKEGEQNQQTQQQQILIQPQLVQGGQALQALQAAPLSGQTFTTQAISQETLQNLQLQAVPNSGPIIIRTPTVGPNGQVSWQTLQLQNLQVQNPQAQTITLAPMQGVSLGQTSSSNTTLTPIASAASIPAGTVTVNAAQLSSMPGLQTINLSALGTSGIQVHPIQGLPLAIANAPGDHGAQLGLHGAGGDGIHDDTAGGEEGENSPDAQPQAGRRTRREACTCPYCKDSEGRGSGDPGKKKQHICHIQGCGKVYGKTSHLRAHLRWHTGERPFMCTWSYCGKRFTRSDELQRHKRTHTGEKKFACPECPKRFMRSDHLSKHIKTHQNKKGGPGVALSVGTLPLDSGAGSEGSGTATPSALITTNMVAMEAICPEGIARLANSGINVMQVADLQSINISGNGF
Description: ATG_CIS is a cell-based, multiplexed-readout assay that uses HepG2, a human liver cell line, with measurements taken at 24 hours after chemical dosing in a 24-well plate.ATG_Sp1_CIS is one of 52 assay component(s) measured or calculated from the ATG_CIS assay. It is designed to make measurements of mRNA induction, a form of inducible reporter, as detected with fluorescence intensity signals by Reverse transcription polymerase chain reaction (RT-PCR) and Capillary electrophoresis technology.Data from the assay component ATG_Sp1_CIS was analyzed into 1 assay endpoint. This assay endpoint, ATG_Sp1_CIS, was analyzed with bidirectional fitting relative to DMSO as the negative control and baseline of activity. Using a type of inducible reporter, measures of mRNA for gain or loss-of-signal activity can be used to understand the reporter gene at the transcription factor-level as they relate to the gene SP1. Furthermore, this assay endpoint can be referred to as a primary readout, because this assay has produced multiple assay endpoints where this one serves a reporter gene function. To generalize the intended target to other relatable targets, this assay endpoint is annotated to the dna binding intended target family, where the subfamily is zinc finger.
Human liver HepG2 cells are transiently transfected with multiple reporter transcription units (MRTUs) in 6-well plates using FuGene 6 reagent (Roche; 3 ml FuGene/1 mg DNA). The MRTU constructs are regulated by a cis-regulating element (promoter). […] A major difference between the CIS and TRANS system is that in CIS activities of endogenous TFs are measured, whereas the TRANS assay evaluates changes in activities of exogenous, chimeric NR-Gal4 proteins. […] At the end of 24 hour incubation, total RNA was isolated using TriZol reagent (Invitrogen). The isolated RNA is then reverse-transcribed using oligo(dT) primer and Mo-MLV reverse transcriptase (Invitrogen) with DNAse I (Ambion) treatment for 30 min. The one-tenth of the produced cDNA was amplified by PCR using Taq DNA polymerase (Invitrogen) and two reporter sequence-specific primers. The PCR products were fluorescently labeled by primer extension with 6-arboxyfluorescein (6-FAM) 5'-labeled reporter sequence-specific primer (2 min at 95 C, 20 s at 68 C and 10 min at 72 C) and these products were digested with 5U of HpaI (New England Biolabs) for 2h at 37 C. The fragments were purified using Qiaquick PCR columns (Qiagen), analyzed on an ABI 3130xL genetic analyzer (Applied Biosystems) with peak positions identified by using a set of X-rhodamine (ROX)-labeled MapMarker1000 molecular weight standards (BioVentures). The raw capillary electrophoresis data was processed using Attagraph software (Attagene).

SMILES | outcome | AC50
CCCCCCCCCC[N+](C)(C)[O-] | inactive | –
CCCCC(CC)CO (stereo not given) | inactive | –
C/C=C/c1ccc(OC)cc1 | inactive | –
Nc1nc(Cl)nc2c1ncn2[C@H]1C[C@H](O)[C@@H](CO)O1 | inactive | –
CS(=O)(=O)c1ccc([C@@H](C[C@H]2CCC(=O)C2)C(=O)Nc2cnccn2)cc1Cl | inactive | –
CCCCOC(=O)CCCCC(=O)OCCCC | inactive | –
CC(=O)O[C@]1(C(C)=O)CC[C@H]2[C@@H]3C=C(Cl)C4=CC(=O)[C@@H]5C[C@@H]5[C@]4(C)[C@H]3CC[C@@]21C | inactive | 154 µM (active) and 170 µM (active)
COc1ccc(OC(F)(F)F)cc1CN[C@H]1CCCN[C@H]1c1ccccc1 | inactive | –
NCCOCCOCCN | inactive | –
COC(=O)[C@H]1[C@H]2C[C@@H]3c4[nH]c5cc(OC)ccc5c4CCN3C[C@H]2C[C@@H](OC(=O)c2cc(OC)c(OC)c(OC)c2)[C@@H]1OC | inactive | –
Cc1ccc(C(C)(C)C)c(O)c1 | – | 100 µM (active)
CN(C)C(=O)NC1(c2ccccc2)CCN(CCC[C@]2(c3ccc(Cl)c(Cl)c3)CCCN(C(=O)c3ccccc3)C2)CC1 | – | 4.73 µM (active)
CCc1cc(C2=C(C(=O)O)N(c3ccccc3C(F)(F)F)S(=O)(=O)c3ccccc32)cc2c1OCO2 | – | 59 µM (active)
CCCCc1nc2cccnc2n1Cc1ccc(-c2ccccc2-c2nnn[nH]2)cc1 | inactive | –
NC1CCCCC1 | inactive | –
CCN(CC)CCOc1ccc(C(=C(Cl)c2ccccc2)c2ccccc2)cc1 | inactive | –
NC(=Nc1ccccc1)Nc1ccccc1 | inactive | –
CCCCC(CC)COC(=O)CCCCCCCC(=O)OCC(CC)CCCC (stereo not given) | inactive | –
COc1ccc(C(=O)Nc2nc3ccccc3c(NCc3ccccc3)c2C#N)cc1 | inactive | –
CC(C)COC(=O)CCCCC(=O)OCC(C)C | inactive | –

SMILES | outcome | AC50
CCCCCCCC(=O)OC | inactive | –
COC(=O)CCCC(=O)OC | inactive | –
Cc1c(C)c2c(c(C)c1O)CCC(C)(COc1ccc(CC3SC(=O)NC3=O)cc1)O2 (stereo not given) | inactive | –
Oc1ccc(O)cc1 | – | 29.1 µM (active)
CO[C@@H]1COCC[C@@H]1N[C@@H]1CC[C@@](C(=O)N2CCc3ncc(C(F)(F)F)cc3C2)(C(C)C)C1 | inactive | –
CSc1ccc(Oc2ccc(S(N)(=O)=O)cc2CN(C)C)cc1C | inactive | –
CCCCC(CC)COP(=O)(OCC(CC)CCCC)OCC(CC)CCCC (stereo not given) | inactive | –
CCCC[C@H]1CN(CC2CCOCC2)C(=O)OC12CCN(C1(C)CCN(C(=O)c3c(C)ncnc3C)CC1)CC2 | inactive | –
O=C1NC(=O)C(c2ccccc2)(c2ccccc2)N1 | inactive | –
Oc1ccccc1O | inactive | –
Cn1cnc2c1c(=O)[nH]c(=O)n2C | inactive | –
O=[Si]=O | inactive | –
N[C@@H](Cc1c[nH]c2ccccc12)C(=O)O | inactive | –
CCCCCCC(CCCCCCCCCCC(=O)OCC(COC(C)=O)OC(C)=O)OC(C)=O (stereo not given) | inactive | –
CCc1nc(N)nc(N)c1-c1ccc(Cl)cc1 | inactive | –
CN(C)CCCN1c2ccccc2Sc2ccc(Cl)cc21 | inactive | –
CCCCCCCCCCCCCCOS(=O)(=O)O | inactive | –
CC(=O)OCC(COC(C)=O)OC(C)=O | inactive | –
CCCCCCCCCCCCCCCCO | inactive | –
